From PubChem BioAssay AID2551 (National Center for Advancing Translational Sciences (NCATS), 2010)
Screen size: about 310,000 compounds; about 17,000 (5.5%) were called active. Roughly 11% stayed inconclusive and do not appear here. The call rests on the fitted dose curve; in most records, active means well fitted inhibition curve with a large enough effect; inconclusive means small, poorly fitted or top-dose-only effect, or effect the other way; inactive means no such curve, though single readings can be large or run the other way. For the sample, actives were picked, then their nearest neighbours and some compounds at random.

biological target: Nuclear receptor ROR-gamma (Mus musculus) (UniProt P51450); assay: qHTS for inhibitors of ROR gamma transcriptional activity; conditions: Drosophila S2 Gal4-RORgamma UAS-luciferase reporter, 20 h; series mostly up to 53.6 µM; activity change, negative = inhibition: at the top concentration; further: nearly all actives have a fitted effect of over 60% in size
How it was run: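 Using a luciferase readout, inhibitors were identified by reduced reporter activity in Drosophila cells coexpressing a copper-inducible Gal4–ROR gamma fusion and UAS-driven Photinus luciferase, incubated 20 hr after 700 uM copper sulfate.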
On the % scale 0 is the no-effect control and ±100 the full control effect; potency means the concentration at half of the fitted maximal effect.

Sequence of Nuclear receptor ROR-gamma (Mus musculus) (P51450 whole entry, looked up, the tested form may be a part): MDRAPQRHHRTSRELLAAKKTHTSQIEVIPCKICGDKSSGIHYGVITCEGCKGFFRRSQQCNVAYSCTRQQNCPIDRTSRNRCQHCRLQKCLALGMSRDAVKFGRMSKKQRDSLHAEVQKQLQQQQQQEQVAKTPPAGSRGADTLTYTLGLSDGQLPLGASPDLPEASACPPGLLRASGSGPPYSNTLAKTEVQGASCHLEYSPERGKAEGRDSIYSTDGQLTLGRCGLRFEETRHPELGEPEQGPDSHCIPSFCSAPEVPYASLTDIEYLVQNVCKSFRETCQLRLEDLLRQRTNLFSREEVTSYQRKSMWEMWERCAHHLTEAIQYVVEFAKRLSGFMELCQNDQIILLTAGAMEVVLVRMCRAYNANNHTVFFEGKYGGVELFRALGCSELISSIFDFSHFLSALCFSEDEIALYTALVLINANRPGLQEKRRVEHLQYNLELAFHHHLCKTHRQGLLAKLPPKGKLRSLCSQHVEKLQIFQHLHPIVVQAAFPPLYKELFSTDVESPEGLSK

Activity change, negative = inhibition, inactive:
Cn1nnc(NC(=O)CSc2ncn[nH]2)n1 24.3%, COCCCNc1nc2c(-c3cccc(C)c3)nnn2c2ccc(Cl)cc12 -39.1%, OC(CNCCc1ccc(Cl)cc1Cl)COc1ccccc1 (stereo unspecified) 4.24%, Cc1c(C)c2ccc(OCC(=O)N3CCC(C(=O)O)CC3)c(C)c2oc1=O -15.9%, O=S(=O)(c1ccc(Br)cc1)c1nc(-c2ccccc2)oc1N1CCOCC1 18.9%, Cc1cccc(NC(=O)c2cccc(C(F)(F)F)c2)c1 21%, Cc1ccc(Cn2c(C)c3cnn(CC(=O)NCc4ccccn4)c(=O)c3c2C)cc1 -19.1%, Cc1cc(Cl)ccc1C(=O)C1CCCN(C(=O)c2nonc2C)C1 (stereo unspecified) 25.8%, O=C(NCc1ccncc1)C1CCCN(S(=O)(=O)c2ccc(Br)cc2)C1 (stereo unspecified) -0.316%, CC(C)CNC(=O)C(=O)NCC(c1ccc2c(c1)OCO2)N1CCOCC1 (stereo unspecified) -9.72%, Cc1cccc(-c2cc(=O)c3cc(C)ccc3o2)c1 -18.1%, Cc1cccc(NC(=O)Nc2ccc(OCc3ccccc3)cc2)n1 13.7%, Cc1cccc[n+]1CC(=O)c1ccccc1 -7.06%, COc1ccc(C(CNC(=O)COc2ccc([N+](=O)[O-])cc2)N2CCCCC2)cc1 (stereo unspecified) -1.04%, Cc1nc2ccc(C(=O)N(C)CC3CCCN(CCc4ccc(Cl)cc4)C3)cc2[nH]1 (stereo unspecified) -7.12%, CCn1c(CNS(=O)(=O)c2ccc(Cl)cc2)n[nH]c1=S -10.8%, CC1(C)Cc2ccccc2/C(=C/C(=O)c2ccccc2)N1 -0.188%, Cc1cc(=O)oc2c1ccc1ccccc12 2.03%, CCC(C)(C)NC(=O)CN(C(=O)CCC(=O)Nc1nccs1)c1ccc2c(c1)OCO2 -5.12%, CC(NS(=O)(=O)c1ccccc1)c1n[nH]c(=S)n1-c1ccccc1 (stereo unspecified) -25.6%, CC(=O)c1nn(-c2cccc(C(F)(F)F)c2)c(=O)[nH]c1=O -2.9%, Cc1cccc(N2CCN(c3ccc(NC(=O)/C=C\C(=O)O)cc3)CC2)c1 8.37%, CCC(C)N(C)C1CCN(C(=S)Nc2ccc(OC)cc2)CC1 (stereo unspecified) -3.42%, CC1CCN(C(=O)Cn2nnnc2CN2CCOCC2)CC1 -26.6%, CCCCNC(=O)N(O)C1N(/N=C/c2ccc(N(C)C)cc2)C(=S)SC1(C)C (stereo unspecified) -35.3%, CN(C)CCCn1c(=O)n(Cc2ccccc2)c(=O)c2c3c(sc21)CCCCC3 -20.1%, Cc1ccc2sc(N(CCN(C)C)C(=O)/C=C/c3cccs3)nc2c1C -30.6%, O=C(CNC(=O)c1ccccc1)NCC(=O)OCc1ccc(Cl)cc1 5.95%, COC(=O)c1cc(NS(=O)(=O)c2ccc3c(c2)c(=O)n(C)c(=O)n3C)cc(C(=O)OC)c1 -6.7%, CCc1nnc(NC(=O)c2nc3nccc(C)n3n2)s1 -5.51%, CCCCCC(=O)Nc1ccc(C(=O)N/N=C/c2ccc([N+](=O)[O-])cc2)cc1 -44.8%, O=c1ccc(-c2ccc(S(=O)(=O)Nc3ccccc3)o2)n[nH]1 -24.5%, COCCCC1CCN(C(=O)C2CCC(=O)N(C3CCCCCC3)C2)CC1 (stereo unspecified) 1.67%, CN(C)CCCn1c(SCc2ccc(Cl)cc2)nnc1-c1ccncc1 9.2%, CCCOc1ccc(Cc2c(O)nc(SC)[nH]c2=O)cc1C 30.8%, O=C(Nc1ccccc1)Nc1nc2ccccc2s1 -23.2%, COc1cc2c(cc1OC)C(c1cccc([N+](=O)[O-])c1)=NCC2 25.9%, COCCN(CC(=O)Nc1ccccc1C)S(=O)(=O)c1ccc(S(=O)(=O)N2CCCC2)cc1 -8.45%, CCOc1cc2[nH]c(=S)n(CCCN3CCCC3=O)c(=O)c2cc1OCC -1.37%, COc1ccccc1CN(C)C(=O)c1cc2ccccc2o1 -5.26%, C/C(=N\OCC(=O)O)c1ccc(Cl)cc1 2.12%, O=C(NCc1cccc(Cl)c1)C1CCN(c2nnc(N3CCCC3=O)s2)CC1 11%, Cc1nn(CC(=O)Nc2nc3ccccc3s2)c(C)c1[N+](=O)[O-] 5.91%, Cc1cccc(OC(C)C(=O)N2CCc3ccccc3C2)c1 (stereo unspecified) -19.3%, CCCCOC(=O)c1ccc(N2C(=O)CC(N3CCN(C/C=C/c4ccccc4)CC3)C2=O)cc1 (stereo unspecified) -0.54%, CCOc1ccc(CC(=O)NC2CCN(Cc3ccccc3)CC2)cc1 11.1% [at 1.91 µM], Cc1nc2ccccc2c(C)c1C(=O)c1ccc(F)cc1 -4.49%, Cc1cc(NC(=O)CCC2COc3ccccc3O2)no1 (stereo unspecified) 39.4%, Cc1cc(C(=O)NC2CCCc3c2cnn3-c2cccc(C)c2C)c(C)o1 (stereo unspecified) -111%, c1cncc(-c2nc(N3CCNCC3)c3ccccc3n2)c1 14.8%, N#CCC(=O)NC1CCC(CC2CCC(NC(=O)CC#N)CC2)CC1 (stereo unspecified) 21.4%, Cc1ccc2nc(NCCCNC(=O)c3cnccn3)c(C#N)cc2c1 -1.25%, CCn1c(=S)sc2c(=O)n(CC(=O)Nc3ccc(OC)cc3)c(C)nc21 -10.3%, CC(CN1CCC(n2nccc2NC(=O)C2CCCC2)CC1)c1ccccc1 (stereo unspecified) -26.1%, COc1ccc(Nc2ncnc3sc(C)cc23)cc1 2.51%, CCOc1ccc(NC(=O)C2CCN(C(=O)N3CCOc4ccccc43)CC2)cc1 20.2%, Cc1ccc(C(C(=O)NCC2CCCO2)N(C(=O)c2snc(C(N)=O)c2N)c2ccc(C(C)C)cc2)o1 (stereo unspecified) 40.4%, CC(=O)NCCC(=O)Nc1cc(S(=O)(=O)N2CCOCC2)ccc1N1CCOCC1 32.6%, COC(=O)N/N=C/c1ccc(/C=N/NC(=O)OC)cc1 9.4%, Cc1cc(C)cc(N(CC(=O)NC2CCCC2)C(=O)CCC(=O)Nc2nccs2)c1 -15.8%, CC(=O)c1cccc(NC(=O)CN2C(=O)c3cccnc3Oc3ccc(Cl)cc32)c1 10.5%

Potency, active:
O=C(Cc1ccccc1)NC(=S)Nc1ccc(N2CCCCC2)cc1 2.24 µM, S=C(NCc1ccc(Cl)cc1)NC12CC3CC(CC(C3)C1)C2 2 µM, Cc1ccc(-n2c(-c3ccc(Cl)cc3)n[nH]c2=S)cc1 3.16 µM, Cc1cc(O)cc(O)c1C(=O)Cc1cnn(-c2ccccc2)c1 0.199 µM, COc1ccc(NC(=S)NCC2CCN(c3ccc(OC)cc3)C2)cc1 (stereo unspecified) 3.16 µM, Cc1ccc(-c2csc(NNC(=O)c3ccccc3)n2)cc1 5.01 µM, CCC(C)c1ccc(NC(=S)N2CCCC2)cc1 (stereo unspecified) 8.91 µM, CC(C)(C)n1nnnc1C(c1ccc2ncccc2c1)N1CCSCC1 (stereo unspecified) 10 µM, Cc1ccccc1NC(=S)NNC(=O)c1cccc(Br)c1 11.2 µM, Cc1cccc(NC(=S)NCc2ccc3[nH]c4c(c3c2)CCCC4)c1 1.58 µM, CCOc1ccccc1NC(=S)N1CCN(c2cccc(C)c2C)CC1 6.31 µM, COc1ccccc1C(=O)NC(=S)Nc1ccccc1N1CCCCC1 3.98 µM, CCN(CC)c1ccc(/C=N/Nc2nc(C)cc(C)n2)c(O)c1 1.78 µM, CC(=O)c1c(N2CCN(c3ccc(F)cc3)CC2)nc(=S)n(-c2ccccc2)c1C 14.1 µM, Cc1nn(C)cc1C(=O)NNC(=S)Nc1ccc(Cl)cc1 11.2 µM
